PG9 binder = binds the HIV-1 gp120 antibody PG9; TR-FRET gp120-PG9 antibody binding; inhibition, % at 6.7 µM; 0.43% of 360,000 active; in the data active = inhibition above about 8.5%
SMARCA2 activ = activators of SMARCA2 function | MG213 cells, MMTV-luciferase reporter, dexamethasone, overnight | activation, % at 9.1 µM | 1% of 370,000 active | AID 652017; in the data active = activation above about 7.8%;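 note: 0% = vehicle wells and 100% = reference activator wells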
HSP90 refold inh = inhibitors of HSP90 luciferase refolding in rabbit reticulocyte lysate; luciferase refolding luminescence, 3 h; inhibition, % at 5.6 µM; 0.91% of 290,000 active; AID 1789;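 active = inhibition above the screen-wide mean plus 3 SD, computed separately per campaign, cut at about 16% in these data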;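 note: 0% = DMSO wells and 100% = 60 µM geldanamycin wells; inhibitors lower the luminescence because luciferase stays unfolded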
AI-2 QS mod = modulates the Vibrio harveyi AI-2 quorum sensing system | Vibrio harveyi JMH597 AI-2 luminescence/OD600 ratio, 9 h; stronger effect = lower value; strain lacks LuxN and CqsS sensors; 0 = neutral-control median | activity change, % at 7.5 µM | 0.4% of 300,000 active | AID 2094; in the data active = activity change below about -75%, passing the limit was not always enough;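 note: luminescence divided by OD600 gain over 9 h not by final OD600 alone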
HSF1 inhib = HSF1 inhibition; AID 2098; NIH3T3-HGL HSE-luciferase, MG132-induced, luminescence 8 h; stronger effect = lower value; 0.77% of 300,000 active; activity change, negative = inhibition, % at 7.5 µM (by protocol);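 active = more than half of replicate wells show activity change below -50%, luminescence cut by over half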;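 note: luciferase reports HSF-1 transcriptional activity via heat shock element; 0% = median of DMSO wells and -100% = zero luminescence signal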
FXN GAA850 act = frataxin GAA850 promoter activation | HEK293 lucGAA850 FXN promoter luciferase reporter, 24 h; percent of 10 µM SAHA response | activation, % at 6 µM | 0.56% of 360,000 active;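 active = activation above the average of all compounds screened plus 3 SD, cutoff fixed separately per campaign, cut at about 7.5% in these data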;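 note: 0% = DMSO wells and 100% = 10 µM SAHA wells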
SMARCA2 conf = SMARCA2 activation, confirmation screen | shares compounds with SMARCA2 activ | MG213 cells, MMTV-luciferase with dexamethasone, luminescence, overnight; MG213 cells expressing E1A, Rb sequestered; DMSO wells 0%, reference activator 100% | activation, % at 9.1 µM | 30% of 3,500 active | AID 652260;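 active = activation above its plate's cutoff, the mean activation of tested wells plus 3 SD, cut at about 7.9% in these data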
VP16 Luc act = activates GAL4-VP16 luciferase, flagging SMARCA2 activator hits; AID 686939; HEK293 GAL4-VP16 pG5luc reporter, luciferase luminescence; scaled: DMSO wells 0%, SAHA wells 100%; shares compounds with SMARCA2 activ; activation, % at 9.1 µM; 41% of 3,500 active;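 active = activation above the solvent-only control well mean plus 3 SD, averaged across control plates, cut at about 5.2% in these data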
Numbers without * were called inactive; nt = no result given. Only some compounds are listed: those with a hit (about 3.4% of all), similar ones and a draw of the others.

SMILES	PG9 binder	SMARCA2 activ	HSP90 refold inh	AI-2 QS mod	HSF1 inhib	FXN GAA850 act	SMARCA2 conf	VP16 Luc act
COc1ccc(CNS(=O)(=O)CC2NCCc3ccccc32)cc1 (configuration not stated)	nt	3	nt	nt	nt	nt	nt	nt
Cc1nc(NC(=O)c2ccccc2)sc1C	-1	8.2*	7	43	32	5	7	7.8*
Cc1ccc(C(=O)CCNc2cccc(Br)c2)o1	3	8.8*	-4	5	4	5	2	1
CN(C)/N=C/C=C1\CCC/C(=C/c2cccs2)C1=O	-4	8.3*	-1	37	41	6	8	5.3*
Cc1ccc(/C=N/NC(=O)NC2CCCCC2)o1	-2	-2	-3	12	0	7	nt	nt
CC(O)CN=c1cc(-c2ccccc2)oc2ccc(Cl)cc12 (configuration not stated)	1	8.4*	-3	16	27	3	18*	13*
CCc1nnc(NC(=O)CCn2cnc3ccccc3c2=O)s1	-4	-1	1	-40	10	0	nt	nt
C[C@@H]1CC(=O)NN=C1c1ccc(NN=C(C#N)C#N)cc1	nt	-6	nt	nt	nt	nt	nt	nt
COc1cccc(NC(=O)NC2CCCCN(Cc3ccccc3C)C2=O)c1 (configuration not stated)	nt	-3	nt	nt	nt	nt	nt	nt
CCN(CC)S(=O)(=O)c1ccc(C(=O)NNC(=O)c2cccs2)cc1	1	11*	2	14	-1	4	-1	2
COC(=O)[C@]12C[C@H](CC(=O)NCc3cccc(C(F)(F)F)c3)C(=O)N(Cc3ccco3)C1=C[C@H](COCc1ccccc1)O[C@@H]2C	nt	0	nt	nt	nt	nt	nt	nt
CCC(=O)OCCCN1CCC2(CCC(c3ccccc3)CC2)C1=O (configuration not stated)	nt	-3	nt	nt	nt	nt	nt	nt
Cc1ccc2c(c1)cc(CN(Cc1ccco1)C(=O)N1CCOCC1)c1nnnn12	1	8.6*	0	3	-1	-1	12*	3
Cc1ccc(NC(=O)CSc2nnc(-c3ccccc3F)n2-c2ccccc2)c(C)c1	nt	-7	nt	nt	nt	nt	nt	nt
CCOc1ccc(-n2c(SC/C=C/c3ccccc3)nnc2-c2cccs2)cc1	nt	-3	nt	nt	nt	nt	nt	nt
COc1cc2c(c(OC3OC(CO)C(O)C(O)C3O)c1)C(=O)CC(c1ccc(O)cc1)O2 (configuration not stated)	1	0	nt	nt	nt	nt	nt	nt
CC12CCC=CC1=C(C=O)C1C2CCC2(C)C(O)CCC12 (configuration not stated)	1	-4	nt	nt	nt	1	nt	nt
O=C(OCC(=O)N1CCCC1=O)c1nc(Cl)c(Cl)c(Cl)c1Cl	-3	34*	4	17	9	7	7	4
COc1ccc(C(C)=O)cc1CN1C(=O)NC2(CCCCCCC2)C1=O	-2	11*	-4	30	-2	0	-4	1
O=C(NCCc1c[nH]c2ccccc12)OCc1cn(Cc2cccc(C(F)(F)F)c2)nn1	nt	-2	nt	nt	nt	nt	nt	nt
Cc1nc(COC(=O)c2c(C)nn(-c3ccccc3)c2C)cs1	-1	9.1*	-2	26	13	6	10*	3
Clc1cccc(CSc2ccc(-c3ccco3)nn2)c1	0	0	1	-4	16	2	nt	nt
O=S(=O)(c1ccc(C(F)(F)F)cc1)N1CCCc2nc(-c3ccc(Br)cc3)ccc21	0	15*	nt	nt	nt	nt	-3	5
CCOC(=O)N1C(=O)C[C@](Sc2ccc(OC)cc2)(C(=O)N2CCCC2)[C@H]1c1ccc(OC)cc1	nt	2	nt	nt	nt	nt	nt	nt
O=C(O)c1ccccc1N/N=C\c1ccnc2ccccc12	-6	8.0*	4	9	-5	-2	3	3
Cc1nc(N(C)C)c2sc(=S)n(Cc3ccccc3)c2n1	-1	8.8*	1	2	7	3	4	0
CCCCOC(=O)NC(NCC(O)c1ccccc1)(C(F)(F)F)C(F)(F)F (configuration not stated)	0	-2	3	19	15	0	nt	nt
CN1CCN(S(=O)(=O)c2ccc(NC(=O)c3ccc(Br)o3)cc2)CC1	-1	8.2*	2	7	-6	1	4	1
